TRPM1 prom inh: inhibitors of MITF-dependent TRPM1 promoter reporter, primary screen, cell-based, SK-MEL-5, single point, luciferase; SK-MEL-5 TRPM1 promoter luciferase, 24 h; inhibition, % at 12.5 µM; hit rate 0.83% among 330,000;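 active means mean inhibition across replicates of 60% or more, whatever share of single replicates reaches that level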
Shn3 3UTR inh: reduction of Shn3 3'UTR firefly luciferase signal, primary screen, Schnurri-3 inhibitor project, cell-based, Clone20 osteoblasts, set 2; Clone20 osteoblast Shn3 3'UTR firefly luciferase, 24 h; hit rate 0.52% among 360,000; inhibition, % at 12.5 µM;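 active means mean inhibition of at least 75% with every replicate also reaching 75%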
CF NFkB inh: inhibitors of PAF-induced NF-kB signaling, primary screen, cell-based, GFP fluorescence, uHTS. inhibition, % at 5 µM. KKLEB NF-kB-GFP reporter, GFP fluorescence overnight. hit rate 0.86% among 360,000;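 active means at least 50% inhibition at 5 µM, scaled per plate between neutral and stimulator controls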;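 further: PAF is a Pseudomonas aeruginosa culture filtrate used as stimulus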
KKLEB tox: cytotoxicity in KKLEB CF airway cells, primary screen, cytotoxicity control for CF NF-kB inhibitor project, cell-based, uHTS, fluorescence assay plates | KKLEB CF airway cells viability, ATPlite luminescence, overnight; stronger effect = lower value; cells stimulated with P. aeruginosa culture filtrate | activity change (cytotoxicity), % at 5 µM | hit rate 0.36% among 360,000 | AID 602141, 2011;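 active means corrected activity change at or below -50% at 5 µM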
HIF-2a inh: HIF-2a reporter inhibitors, primary screen, luminescence, 786-0 RCC cells | 786-0 RCC cells HIF-2a reporter, luciferase luminescence, overnight | inhibition, % at 18.8 µM | hit rate 0.72% among 360,000;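 active means inhibition of the luminescence signal of 40% or more relative to plate controls, in a single-dose primary screen at 18.75 µM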
Peg3 prom inh-1: Peg3 promoter-driven luciferase inhibitors, primary screen, cell-based, HeLa, luciferase luminescence | HeLa PEG-Prom luciferase reporter, overnight | inhibition, % at 20 µM | hit rate 1.7% among 360,000 | AID 588405, 2011;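 active means inhibition of at least 50% at 20 µM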
Peg3 prom inh-2: Peg3 promoter reporter inhibitors, retest, confirmation, cell-based, HeLa, luciferase reporter, single concentration; hit rate 84% among 1,300; inhibition, % at 20 µM; shares compounds with Peg3 prom inh-1; AID 602417, 2012; HeLa PEG-Prom luciferase reporter, luminescence, overnight;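 active means at 20 µM dose, 40% or more inhibition averaged across four replicates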
Hits are given with their value; n = inactive; x = no result given. A selection: hits, their analogues and other compounds. The true share with any hit is near 2.7%.

SMILES | TRPM1 prom inh | Shn3 3UTR inh | CF NFkB inh | KKLEB tox | HIF-2a inh | Peg3 prom inh-1 | Peg3 prom inh-2
O=C(CCN1C(=O)NC2(CCCC2)C1=O)Nc1ccc(Sc2ccc(Br)cc2)cc1 | x | n | n | n | n | n | x
C=C(C)CN1CCN(c2c(CCC#N)c(C)c(C#N)c3nc4ccccc4n23)CC1 | n | n | n | n | n | 82 | 41
Cc1cc(C(=O)CSc2nnc3ccccn23)c(C)n1-c1ccccc1 | 78 | n | n | n | 84 | 101 | 81
O=C(/C=C/c1ccc(F)cc1)NC(=S)NNC(=O)c1cnccn1 | n | 89.3 | n | n | n | 55.2 | 40.1
CN(C)c1ccc(Cc2ccc(N(C)C)cc2)cc1 | x | n | n | n | n | n | x
COCCn1c(C)cc(C(=O)COC(=O)c2cccc(O)c2)c1C | n | n | n | n | n | 75 | 68
O=C1c2cccc(NCCNCCO)c2C(=O)c2cccc(NCCNCCO)c21 | 80.7 | n | n | n | 78.3 | 99.4 | n
CCC1SC(C)C/C(=N/NC(N)=O)C1C (centres undefined) | n | n | n | n | n | n | x
Cc1ccc(NC(=O)c2ccc(OCC3CCCO3)cc2)nc1 (centres undefined) | n | n | n | n | n | n | x
COC(=O)c1ccc(C(=O)N(Cc2ccccc2)c2ccccc2)cc1 | n | n | n | n | n | n | x
COC(=O)Nc1ccc(N2CCOCC2)c(S(=O)(=O)N2CCOCC2)c1 | n | n | n | n | n | n | x
COCCNC(=O)C1(C)CCN(C(=O)c2sccc2C)C1 (centres undefined) | x | n | n | n | n | n | x
Cn1cnc([N+](=O)[O-])c1Sc1nc(N)nc2c1ncn2C1OC(CO)C(O)C1O (centres undefined) | n | n | n | n | n | 61 | 64
CN1C/C(=C/c2ccccc2[N+](=O)[O-])C(=O)/C(=C\c2ccccc2[N+](=O)[O-])C1 | 62.3 | n | n | n | n | 95.9 | 99.5
N=c1n(CCN2CCCC2)c2ccccc2n1CC(O)c1ccco1 (centres undefined) | n | n | n | n | n | n | x
COc1cc(C(=O)NNC(=O)c2ccccc2OCc2c(C)noc2C)cc(OC)c1OC | n | n | n | n | n | n | x
O=C(Nc1ccc(OC(F)(F)F)cc1)c1cnccn1 | n | n | n | n | n | n | x
CC1CCc2cc(F)ccc2N1C(=O)CSc1nnc2c(n1)[nH]c1ccc(F)cc12 (centres undefined) | n | n | n | n | n | 99.8 | n
COc1ccc(N=CC2=C(O)c3ccccc3C2=O)c(OC)c1 | 76 | n | n | -77 | 55 | 74 | n
COc1ccc(N(CCCN2C(=O)c3cccc4cccc(c34)C2=O)C(=O)c2cccs2)cc1 | n | n | n | n | n | 52.5 | 42.3
CN(C)CCNc1ncnc2c1sc1nc(N3CCCC3)c3c(c12)CC(C)(C)OC3 | n | n | n | n | n | 57 | 67
CC(C)c1ccc(CNC(=O)C2CCCN2S(=O)(=O)c2ccccc2)cc1 (centres undefined) | n | n | n | n | n | n | x
CC(C)C(C(=O)NC1CCCC1)N1CCC(O)(c2ccc(Cl)cc2)CC1 (centres undefined) | x | x | x | x | n | x | x
COc1cccc(/C=C(\C)C(=O)c2c(C)cc(C)[nH]c2=O)c1OC | n | n | n | n | n | n | x
CCS(=O)(=O)N1CCN(c2ccc([N+](=O)[O-])c(NCC3CCCO3)c2)CC1 (centres undefined) | n | n | n | n | n | n | x
SMILES | TRPM1 prom inh | Shn3 3UTR inh | CF NFkB inh | KKLEB tox | HIF-2a inh | Peg3 prom inh-1 | Peg3 prom inh-2
COC(=O)[C@H](Cc1ccccc1)NS(=O)(=O)c1ccc(F)cc1Br | n | n | n | n | n | n | x
O=C(Nc1ccc(OCC(F)(F)C(F)F)c(C(F)(F)F)c1)c1ccccc1 | n | n | n | n | n | n | x
Oc1ccc2sc(-c3ccccc3O)c(-c3ccc(OCCN4CCCCC4)cc3)c2c1 | x | x | x | x | n | x | x
CN(C)CC1CCC/C(=C/c2ccc(Cl)cc2)C1=O (centres undefined) | 81.1 | n | n | n | n | 96.1 | 97.8
CN(C)c1nc2c(c(=O)[nH]c(=O)n2C)n1CCCc1ccccc1 | n | n | n | n | n | n | x
CCCc1ccc(Oc2c(-c3ccc(O)c(C)c3O)n[nH]c2C)cc1 | n | n | n | n | n | n | x
O=C(C[C@H]1C=C[C@@H](NS(=O)(=O)c2ccccc2)[C@@H](CO)O1)NCc1ccc(Cl)c(Cl)c1 | x | x | x | x | n | x | x
CN(C)CCNc1ccc(CO)c2oc3ccc(O)cc3c(=O)c12 | n | n | n | n | 41 | 97 | 90
COc1cc2c(cc1OC)CN(c1nc(-c3cccnc3)nc3ccccc13)CC2 | n | n | n | n | n | 65 | 71
CCC1CCCCN1S(=O)(=O)c1ccc(C(=O)N(CCCN(C)C)c2nc3cc4c(cc3s2)OCO4)cc1 (centres undefined) | n | n | n | n | n | 59 | 70
N/C(=N\OC(=O)c1ccccc1Cl)c1ccccn1 | 66.3 | n | n | n | n | 59.2 | n
Cc1cc(C)c2cccc(N)c2n1 | n | n | n | n | n | n | x
Cc1ccc(-c2cc(C(=O)N3CCN(c4ccc(F)cc4)CC3)c3ccccc3n2)o1 | n | n | n | n | n | n | x
CCOc1ccc2c(C)nc(NC3=NC(C)(C)C=C(C)N3)nc2c1 | n | n | n | n | n | n | x
Cc1ccc2nc(/C(C#N)=C\c3ccc([N+](=O)[O-])o3)[nH]c2c1 | 92 | 99 | n | -68 | n | 105 | 84
Cc1c(CN2CCC(CO)(CCOc3ccccc3)CC2)[nH]c2c(Cl)cccc12 | n | n | n | n | n | 99 | 99
O=C(Nc1nc(-c2ccc3ccccc3c2)cs1)c1ccc(N2C(=O)CCC2=O)cc1 | n | n | n | n | n | 56 | n
COC1=CC(=O)c2c(ccc3ncnc(N)c23)C1=O | 113 | 97 | 82 | -90 | 91 | 93 | 99
CSc1ccccc1NC(=O)CN(C)C(=O)CNC(=O)c1ccc(Oc2ccccc2)cc1 | x | n | n | n | n | n | x
O=C(C[C@H]1C[C@H](C(=O)N2CCCCC2)[C@@]2(CCc3ccccc3)c3[nH]c4ccc(Cl)cc4c3CCN2C1=O)NCCc1ccccn1 | n | n | n | n | n | 69 | 88
OC1(c2ccc(Cl)c(Cl)c2)C[n+]2ccccc2N1Cc1ccccc1 (centres undefined) | n | n | n | n | n | 95 | 90
